Several values for one entry are separate records, joined by “and”; a condition that tells them apart may be missing. Identical values can stand only once. Values without a mark were called inactive. Inconclusive results are not listed. Where a call stands in place of a potency, no number is given. Activity calls are given as the source filed them. Unless noted, the call rests on the fitted dose curve; in most records, active means well fitted curve in the direction sought with a large enough effect in the repeat runs; inconclusive means weak or mixed curves; inactive means no such curve, though single readings can be large; an effect the other way counts as inactive or inconclusive.
Columns and labels:
[1] = Human pregnane X receptor (PXR) small molecule agonists, qHTS cell viability counter screen (AID 1346977); further: nearly all actives have a fitted effect of over 50% in size; further: potency means the concentration at half of the fitted maximal effect
Method in brief: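 After a 5hr pre-incubation, PXR-Luc HepG2 cells received compounds plus positive control in DMSO and were kept 24hr at 37C. Cell viability was quantified by fluorescence from CellTiter-Fluor added for the final hour.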

[2] = Caspase-3/7 induction in HepG2 cells by small molecules, qHTS assay (AID 1346978); further: nearly all actives have a fitted effect of over 15% in size; further: potency means the concentration at half of the fitted maximal effect
Method in brief: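 Wild-type HepG2 cells (2,000/well) were settled 5 h at 37 C, 5% CO2, then exposed to compounds in DMSO for 17 h. Caspase-3/7 activity was read by luminescence 30 min after adding Caspase-Glo 3/7 reagent at room temperature.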

[3] = Caspase-3/7 induction in CHO-K1 cells by small molecules, qHTS cell viability counter screen (AID 1346979); further: nearly all actives have a fitted effect of over 35% in size; further: potency means the concentration at half of the fitted maximal effect
Method in brief: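 Multiplexed with Caspase-Glo 3/7 in CHO-K1 cells, this counter screen added CellTiter-Fluor after 16hr of compound exposure and recorded fluorescence 1hr later.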

[4] = Caspase-3/7 induction in CHO-K1 cells by small molecules, qHTS assay (AID 1346980); further: nearly all actives have a fitted effect of over 15% in size
Method in brief: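 Wild-type cells were seeded at 1,500 per well and settled 5 hr at 37 C, 5% CO2, then exposed to DMSO-dissolved compounds for 17 hr. Caspase-Glo 3/7 reagent was added, and luminescence was read after 30min at room temperature.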

[5] = Caspase-3/7 induction in HepG2 cells by small molecules, qHTS cell viability counter screen (AID 1346981); further: nearly all actives have a fitted effect of over 30% in size; further: potency means the concentration at half of the fitted maximal effect
Method in brief: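 HepG2, WT, 2,000 cells/well; 5 hr pre-incubation 37 C/5% CO2; compound pin-transferred from DMSO; 16 hr exposure; CellTiter-Fluor, 1 hr; fluorescence read.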

[6] = target: Nuclear receptor subfamily 1 group I member 2 (Homo sapiens) (UniProt O75469); test: Human pregnane X receptor (PXR) small molecule agonists, qHTS assay (AID 1346982); further: nearly all actives have a fitted effect of over 35% in size; further: potency means the concentration at half of the fitted maximal effect
Method in brief: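 Luciferase signal from ONE-Glo (30 min, room temperature) measured activation of hPXR-driven CYP3A4 reporter expression in PXR-Luc HepG2 cells treated with compounds for 24 hr at 37 C.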

[7] = target: Acetylcholinesterase (Homo sapiens) (UniProt P22303); test: Acetylcholinesterase (AChE) small molecule antagonists: colormetric cell-based qHTS assay (AID 1347395; calls by dose curve; further: nearly all actives have a fitted effect of over 30% in size; further: potency means the concentration at half of the fitted maximal effect)
Method in brief: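 In this cell-based qHTS, attached SH-SY5Y cells were treated with test chemicals for 30 min, after which acetylthiocholine hydrolysis was followed by DTNB colour development over 90 min at 37 C.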

[8] = target: Nuclear receptor subfamily 1 group I member 2 (Rattus norvegicus) (UniProt Q9R1A7); test: Rat pregnane X receptor (rPXR) activation by small molecules, qHTS assay (AID 1346983); settings: rPXR luciferase reporter cells, One-Glo luminescence, 24 h; stronger effect = higher value; further: nearly all actives have a fitted effect of over 20% in size
Method in brief: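 Cell-based rPXR luciferase reporter assay, 2,000 cells per well, rested 5hr at 37 C before compound addition in DMSO, then 24 hr at 37 C. One-Glo reagent was added and luminescence read after 30 min at room temperature.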

[9] = target: Nuclear receptor subfamily 1 group I member 2 (Homo sapiens) (UniProt O75469); test: CYP3A4 induction through human pregnane X receptor (PXR) by small molecules, qHTS assay (AID 1346984); further: nearly all actives have a fitted effect of over 40% in size
Method in brief: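 Luminescence readout: luciferase signal after One-Glo (30 min, room temperature), following 3 h at 37C with 3uM final Luciferin-IPA P450 substrate. Cells were DPX-2 (HepG2, PXR/CYP3A4-luc co-transfected) dosed for 24 h.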

[10] = target: Nuclear receptor subfamily 1 group I member 2 (Homo sapiens) (UniProt O75469); test: Human pregnane X receptor (PXR) activation by small molecules, qHTS assay (AID 1346985); further: nearly all actives have a fitted effect of over 40% in size
Method in brief: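 DPX-2 cells (HepG2 co-transfected with a PXR response element and a CYP3A4-promoter luciferase construct) were seeded at 2,000 per well, rested 5 hr at 37C, then exposed to DMSO-dissolved compounds for 24 hr. Activation was read as luciferase luminescence.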

Sequence of Acetylcholinesterase (Homo sapiens) (P22303 whole entry, looked up): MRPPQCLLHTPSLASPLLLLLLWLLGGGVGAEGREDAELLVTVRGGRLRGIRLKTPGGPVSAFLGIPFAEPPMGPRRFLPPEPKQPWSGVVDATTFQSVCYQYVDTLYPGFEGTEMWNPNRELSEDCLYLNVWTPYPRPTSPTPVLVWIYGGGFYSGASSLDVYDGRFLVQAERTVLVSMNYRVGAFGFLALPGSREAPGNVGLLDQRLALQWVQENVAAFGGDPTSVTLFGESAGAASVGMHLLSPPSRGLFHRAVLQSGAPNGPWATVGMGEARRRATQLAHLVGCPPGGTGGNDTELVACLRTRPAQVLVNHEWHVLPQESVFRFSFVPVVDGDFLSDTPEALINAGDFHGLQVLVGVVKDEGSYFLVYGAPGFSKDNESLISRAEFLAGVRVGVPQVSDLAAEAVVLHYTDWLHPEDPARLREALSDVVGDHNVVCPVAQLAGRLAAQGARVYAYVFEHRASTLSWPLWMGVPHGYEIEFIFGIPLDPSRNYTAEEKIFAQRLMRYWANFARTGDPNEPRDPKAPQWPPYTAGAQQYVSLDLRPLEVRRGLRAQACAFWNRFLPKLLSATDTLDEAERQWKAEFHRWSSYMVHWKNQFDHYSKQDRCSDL
Sequence of Nuclear receptor subfamily 1 group I member 2 (Rattus norvegicus) (Q9R1A7 whole entry, looked up): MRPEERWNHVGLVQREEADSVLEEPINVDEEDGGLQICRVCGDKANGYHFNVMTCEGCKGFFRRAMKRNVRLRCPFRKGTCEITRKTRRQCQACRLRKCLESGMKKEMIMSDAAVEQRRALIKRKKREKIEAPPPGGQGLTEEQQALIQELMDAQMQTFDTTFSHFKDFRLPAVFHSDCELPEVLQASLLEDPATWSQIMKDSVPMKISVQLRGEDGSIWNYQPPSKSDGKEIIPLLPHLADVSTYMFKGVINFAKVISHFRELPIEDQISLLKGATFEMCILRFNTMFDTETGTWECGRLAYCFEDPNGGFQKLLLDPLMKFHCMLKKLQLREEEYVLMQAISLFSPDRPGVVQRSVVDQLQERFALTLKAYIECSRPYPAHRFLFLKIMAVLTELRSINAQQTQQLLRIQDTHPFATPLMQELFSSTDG
Sequence of Nuclear receptor subfamily 1 group I member 2 (Homo sapiens) (O75469 whole entry, looked up): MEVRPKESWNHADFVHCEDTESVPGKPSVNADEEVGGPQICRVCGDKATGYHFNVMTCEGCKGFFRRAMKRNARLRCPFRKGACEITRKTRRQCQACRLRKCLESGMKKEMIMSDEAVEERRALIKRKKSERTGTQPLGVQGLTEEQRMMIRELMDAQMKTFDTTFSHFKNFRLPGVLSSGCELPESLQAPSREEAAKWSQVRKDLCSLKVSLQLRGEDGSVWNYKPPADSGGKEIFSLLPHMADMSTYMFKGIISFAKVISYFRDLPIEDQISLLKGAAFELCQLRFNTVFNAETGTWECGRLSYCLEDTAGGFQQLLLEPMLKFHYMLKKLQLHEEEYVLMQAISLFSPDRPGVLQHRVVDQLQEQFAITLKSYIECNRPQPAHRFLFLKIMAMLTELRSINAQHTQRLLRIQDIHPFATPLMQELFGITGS

CCCC[N+](CCCC)(CCCC)CCCC
Potency [1]: inactive | Potency [2]: inactive | Potency [3]: inactive | Potency [4]: inactive | Potency [5]: inactive | Potency [6]: inactive | Potency [7]: 44.7 µM (active)

C1CCNCC1
Potency [1]: inactive | Potency [2]: inactive | Potency [3]: inactive | Potency [4]: inactive | Potency [5]: inactive | Potency [6]: inactive | Potency [7]: inactive

CC(C)c1ccc(OP(=O)(Oc2ccc(C(C)C)cc2)Oc2ccc(C(C)C)cc2)cc1
Potency [1]: inactive | Potency [2]: inactive | Potency [3]: inactive | Potency [4]: inactive | Potency [5]: inactive | Potency [6]: 4.36 µM (active) and 5.45 µM (active) and 10.9 µM (active) | Potency [7]: 35.8 µM (active) and 31.7 µM (active)

CC(O)CN1CCN(CC(=O)[O-])CCN(CC(=O)[O-])CCN(CC(=O)[O-])CC1.[Gd+3] (centres undefined)
Potency [1]: inactive | Potency [2]: inactive | Potency [3]: inactive | Potency [4]: inactive | Potency [5]: inactive | Potency [6]: inactive | Potency [7]: inactive

Clc1ccccc1
Potency [1]: 26.9 µM (active) | Potency [2]: inactive | Potency [3]: 9.55 µM (active) | Potency [4]: inactive | Potency [5]: 26.9 µM (active) | Potency [6]: 24 µM (active) | Potency [7]: inactive

CN(C)C(=O)Nc1cccc(OC(=O)NC(C)(C)C)c1
Potency [1]: inactive | Potency [2]: inactive | Potency [3]: inactive | Potency [4]: inactive | Potency [5]: inactive | Potency [7]: inactive

COC1=CC(=O)O[C@@H](/C=C/c2ccc3c(c2)OCO3)C1
Potency [1]: inactive | Potency [2]: inactive | Potency [3]: inactive | Potency [4]: inactive | Potency [5]: inactive | Potency [6]: inactive | Potency [7]: inactive

CCOc1cccc(C2(N3CCN(c4ccccc4)CC3)CCC(C)CC2)c1 (centres undefined)
Potency [1]: inactive | Potency [2]: inactive | Potency [3]: inactive | Potency [4]: inactive | Potency [5]: inactive | Potency [6]: inactive | outcome [7]: inactive

CC(C)(C)OOC(C)(C)CCC(C)(C)OOC(C)(C)C
Potency [1]: inactive | Potency [2]: inactive | Potency [3]: inactive | Potency [4]: inactive | Potency [5]: inactive | Potency [6]: inactive | Potency [7]: inactive

CC(Oc1cccc(Cl)c1)C(=O)O (centres undefined)
Potency [1]: inactive | Potency [2]: inactive | Potency [3]: inactive | Potency [4]: inactive | Potency [5]: inactive | Potency [6]: inactive | Potency [7]: inactive

CCC(=O)O[C@@H]1C=C2CCC3C(CCC4(C)C3CC[C@@H]4OC(=O)CC)C2CC1 (some centres undefined)
Potency [1]: inactive | Potency [2]: inactive | Potency [3]: inactive | Potency [4]: inactive | Potency [5]: inactive | Potency [6]: inactive | Potency [7]: inactive

CCC(C)Cl (centres undefined)
Potency [1]: inactive | Potency [2]: inactive | Potency [3]: inactive | Potency [4]: inactive | Potency [5]: inactive | Potency [6]: inactive | Potency [7]: inactive

CCc1ccccc1N
Potency [1]: inactive | Potency [2]: inactive | Potency [3]: inactive | Potency [4]: inactive | Potency [5]: inactive | Potency [6]: inactive | Potency [7]: inactive

CCCCCCCCn1sccc1=O
Potency [1]: 50.1 µM (active) and 25.5 µM (active) | Potency [2]: 25.5 µM (active) | Potency [3]: 12.2 µM (active) and 11.4 µM (active) | Potency [4]: inactive | Potency [5]: 68.7 µM (active) and 50.9 µM (active) | Potency [6]: 21.7 µM (active) and 4.04 µM (active) | Potency [7]: inactive

CC(Cl)C(=O)O (centres undefined)
Potency [1]: inactive | Potency [2]: inactive | Potency [3]: inactive | Potency [4]: inactive | Potency [5]: inactive | Potency [6]: inactive | Potency [7]: inactive

C=CCc1ccccc1O
Potency [1]: inactive | Potency [2]: inactive | Potency [3]: inactive | Potency [4]: inactive | Potency [5]: inactive | Potency [6]: inactive | Potency [7]: inactive

O=C(O)C(O)C(O)C(=O)O (centres undefined)
Potency [1]: inactive | Potency [2]: inactive | Potency [3]: inactive | Potency [4]: inactive | Potency [5]: inactive | Potency [7]: inactive

OCCSSCCO
Potency [1]: inactive | Potency [2]: inactive | Potency [3]: inactive | Potency [4]: inactive | Potency [5]: inactive | Potency [6]: inactive | Potency [7]: inactive

C=CCc1ccc(OC(=O)Cc2ccccc2)c(OC)c1
Potency [1]: inactive | Potency [2]: inactive | Potency [3]: inactive | Potency [4]: inactive | Potency [5]: inactive | Potency [6]: inactive | Potency [7]: inactive

CC(C)OC(=O)Cc1ccccc1
Potency [1]: inactive | Potency [2]: inactive | Potency [3]: inactive | Potency [4]: inactive | Potency [5]: inactive | Potency [6]: inactive | Potency [7]: inactive

O=C(O)COc1cc(Cl)c(Cl)cc1Cl
Potency [1]: inactive | Potency [2]: inactive | Potency [3]: inactive | Potency [4]: inactive | Potency [5]: inactive | Potency [6]: inactive | Potency [7]: inactive

[Cl-].[Cl-].[Hg+2]
Potency [1]: 7.08 µM (active) and 6.11 µM (active) | Potency [2]: inactive | Potency [3]: 483 nM (active) and 2.43 µM (active) | Potency [4]: inactive | Potency [5]: 27.2 µM (active) and 54.5 µM (active) | max activation [8]: -4.43%

CC(C)(C)c1ccc(CCOc2ncnc3ccccc23)cc1
Potency [1]: inactive | Potency [2]: inactive | Potency [3]: inactive | Potency [4]: inactive | Potency [5]: inactive | Potency [6]: inactive | Potency [7]: inactive

C[CH2][Hg][S]c1ccccc1C(=O)O
Potency [1]: 3.44 µM (active) and 6.68 µM (active) | Potency [2]: inactive | Potency [3]: 1.72 µM (active) and 1.88 µM (active) | Potency [4]: inactive | Potency [5]: 12.2 µM (active) and 13.3 µM (active) | max activation [8]: -14.1%

OC[P+](CO)(CO)CO
Potency [1]: inactive | Potency [2]: inactive | Potency [3]: inactive | Potency [4]: inactive | Potency [5]: inactive | Potency [6]: 61.8 µM (active) | Potency [7]: inactive

Clc1ccc2ccccc2c1
Potency [1]: inactive | Potency [2]: inactive | Potency [3]: inactive | Potency [4]: inactive | Potency [5]: inactive | Potency [6]: inactive | Potency [7]: inactive

Oc1cccc(Cl)c1
Potency [1]: inactive | Potency [2]: inactive | Potency [3]: inactive | Potency [4]: inactive | Potency [5]: inactive | Potency [7]: inactive

C=C(Cl)Cl
Potency [1]: inactive | Potency [2]: inactive | Potency [4]: inactive | Potency [5]: inactive | Potency [6]: 58 µM (active) | Potency [7]: inactive

CN[C@@H](C)[C@H](O)c1ccccc1
Potency [1]: inactive | Potency [2]: inactive | Potency [4]: inactive | Potency [5]: inactive | Potency [6]: inactive | max activation [8]: -0.788% | outcome [9]: inactive | Potency [10]: inactive | Potency [7]: inactive

From PubChem BioAssay (Tox21)
